Screening data: PubChem BioAssay, National Center for Advancing Translational Sciences (NCATS)
Hits are enriched below; roughly 5.2% of the tested compounds scored in any of these assays.
Sfp PPTase inh = blocks B. subtilis Sfp PPTase activity; Biochemical Sfp PPTase activity, qHTS; Q9F4F7; Potency, µM, inactives show largest response in the series, negative = inhibition, usual class: inhibitors; actives 3.5% (n = 310,000);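 also: the enzyme is Sfp with the accession as filed and its product quenches rhodamine fluorescence; 0% = enzyme reaction without inhibitor and -100% = no enzyme wells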
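With Hepes-Na pH 7.6 buffer containing 10 mM MgCl2, Sfp (15 nM) modified BHQ-2-YbbR (12.5 uM) using rhodamine-CoA (5 uM). Two reads 30 minutes apart at 525/598 nm yielded each well's rate.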
rTrxR1 inhibitor = rat TrxR1 inhibition; O89049; actives 1% (n = 390,000); recombinant rTrxR1, NADPH fluorescence consumption, selenite substrate; Potency, µM (highest dose often 114 µM), for the others: at the highest dose activity change, negative = inhibition, most hits filed as inhibitors; AID 588453; also: nearly all actives have a fitted effect of over 65% in size
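Rat TrxR1 (90 nM in the dispensed reagent) was pre-reduced with 400 uM NADPH for 5 min at room temperature, then incubated with compound for 15 min. After 400 uM selenite was added, NADPH fluorescence (Ex 340/Em 450 nm) was followed for 8 min.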
IDH1 R132H inh = human IDH1 R132H inhibition; O75874; IDH1-R132H enzyme, NADPH consumption, diaphorase/resazurin fluorescence; Potency, µM (highest dose often 76.6 µM), for inactives: top-dose activity change, negative = inhibition, most hits filed as inhibitors; actives 0.093% (n = 390,000); AID 602179; also: nearly all actives have a fitted effect of over 65% in size
Target sequence (O75874 whole entry R132H, stated change not applied): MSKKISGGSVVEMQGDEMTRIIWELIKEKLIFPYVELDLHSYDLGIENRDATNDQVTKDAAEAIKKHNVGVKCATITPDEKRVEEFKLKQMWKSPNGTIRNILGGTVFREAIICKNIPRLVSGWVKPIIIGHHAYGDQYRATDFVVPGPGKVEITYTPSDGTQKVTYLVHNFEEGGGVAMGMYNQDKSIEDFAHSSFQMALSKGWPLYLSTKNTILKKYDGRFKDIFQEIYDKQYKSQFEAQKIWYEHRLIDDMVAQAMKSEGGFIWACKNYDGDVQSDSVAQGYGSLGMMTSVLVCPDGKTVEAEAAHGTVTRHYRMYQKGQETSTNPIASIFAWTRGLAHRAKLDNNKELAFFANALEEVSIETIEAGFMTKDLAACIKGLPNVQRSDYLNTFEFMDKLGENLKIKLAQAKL
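IDH1-R132H (0.5 ug/mL) preincubated 30 min with compound, then NADPH (0.016 mM) and alpha-KG (2 mM) added; 80 min at RT, pH 7.5. Remaining NADPH coupled via diaphorase/resazurin to fluorescence (540/590 nm); concentration-response curves normalized to no-enzyme control.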
VDR inh = inhibitors of human vitamin D receptor. P11473. VDR-SRC2-3 peptide fluorescence polarization, 2 h. Potency, µM, without a hit: max response, negative = inhibition, usual class: inhibitors. actives 0.93% (n = 400,000)
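Signal is fluorescence polarization, reporting how far test compounds block the interaction of VDR with the SRC2-3 coregulator peptide after a 2 h room-temperature incubation.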
PLK1 PBD inh = PLK1 (human) polo-box domain binding inhibition; P53350; Plk1 PBD binding of FITC phosphopeptide, fluorescence polarization; Potency, µM, for the others: max response, negative = inhibition, hits mostly inhibitors; actives 2.8% (n = 360,000); also: series mostly up to about 57 µM; nearly all actives have a fitted effect of over 65% in size
TrxR1 substrate = rat thioredoxin reductase 1 substrate activity; O89049; purified TrxR1 substrate turnover, NADPH consumption readout; Potency, µM (titrated, usually from 114 µM), without a hit: at the top dose activity change, negative = substrate turnover; actives 0.01% (n = 390,000); AID 588456; also: nearly all actives have a fitted effect of over 50% in size
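Rat TrxR1, dispensed at 90 nM, was prereduced with 400 uM NADPH (final) for 5 min at ~22 deg C, then incubated with compound 15 min before 400 uM selenite. A first-read NADPH fluorescence drop versus no-compound background flagged substrates.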
The depositor's hits bear a star; ? = inconclusive; . = not tested or not shown; [ ] = dose if it differs, or a comment. Calls follow the shape of the dose curve; as a rule, active = well fitted curve in the direction sought with a large enough effect; inconclusive = small, poorly fitted or top-dose-only effect, or another doubt; inactive = no such curve, though single readings can be large; an effect the other way counts as inactive or inconclusive. Unless noted, % is scaled to controls: 0 for no effect and ±100 for the full control effect; potency is read from the fitted curve at half-maximal effect.

SMILES	Sfp PPTase inh	rTrxR1 inhibitor	IDH1 R132H inh	VDR inh	PLK1 PBD inh	TrxR1 substrate
Cn1nc(-c2ccc(F)cc2)nc2c(=O)n(C)c(=O)nc1-2	.	28.2µM*	.	-4.3%	.	22.4µM*
COc1ccccc1CNC(=O)CCCn1c(=O)c2ccccc2n(Cc2ccc(F)cc2)c1=O	.	7.4%	21.9%	-3.8%	.	3.6%
COCCN(CCOC)S(=O)(=O)c1ccc(C(=O)Nc2nnc(C)o2)cc1	89.1µM*	2.3%	-2.7%	-6.8%	-20.4%	-1.9%
O=C1CC(N2CCN(C3CC(=O)N(CCc4ccccc4)C3=O)CC2)C(=O)N1CCc1ccccc1 (stereo not drawn)	15.1%	10.1%	1.0%	3.2%	-3.1%	-1.0%
O=C(NCc1ccc(F)cc1)C1CCCN1S(=O)(=O)c1ccccc1C(F)(F)F (stereo not drawn)	.	17.1%	-12.8%	-2.5%	-4.9%	1.1%
Cc1cccc(N2CCN(C(=O)c3ccc4c(c3)NC(=O)C(CSCc3ccc(F)cc3)N4)CC2C)c1 (stereo not drawn)	56.2µM*	.	.	.	.	.
COc1ccc(-c2nnc3n2N=C(c2ccc(OC)cc2OC)CS3)cc1	8.8%	.	.	.	.	.
O=C1NN(c2ccccc2)C(=O)C1=Cc1ccccc1	.	.	-15.5%	.	10.6µM*	.
NC(=O)CN1C(=O)NC2(CCOc3ccccc32)C1=O (stereo not drawn)	14.6%	19.4%	-4.3%	7.7%	-4.5%	3.7%
COc1cc(-c2cc(C(=O)Nc3cc(S(=O)(=O)N4CCOCC4)ccc3C)c3ccccc3n2)cc(OC)c1OC	.	6.1%	4.4%	-16.2%	-4.7%	44.3%
Cc1ccc(Cl)cc1-c1cc(C(=O)Nc2ccc(F)cc2)[nH]n1	.	.	.	.	-8.7%	.
CC(Oc1ccccc1Cl)C(=O)Nc1ccc(S(=O)(=O)N2CCCC2)cc1 (stereo not drawn)	.	9.5%	6.9%	-6.4%	0.2%	0.5%
O=C(NNC(=O)c1cccc(Br)c1)Nc1ccc(Cl)cc1	17.6%	45.9%	1.9%	?	21.2µM*	5.5%[57.1 µM]
O=C(O)CNS(=O)(=O)Cc1ccccc1	12.9%	6.6%	9.9%	7.0%	-4.6%	0.6%
O=C(NC1CCCC1)C(C1CC1)n1c(C2CC2)nc2ccccc21 (stereo not drawn)	.	.	.	.	-9.3%	.
COc1ccc(C(=O)NCc2n[nH]c(=S)n2-c2ccccc2)cc1OC	56.2µM*	2.0%	6.8%	-21.1%	-11.0%	15.6%
N#C/C(=C\c1ccc(OCc2ccc(Br)cc2)cc1)C(=O)Nc1cccc(C(=O)O)c1	-2.9%	22.3%[57.1 µM]	0.6%	?	21.2µM*	1.8%[57.1 µM]
COc1cc(-c2oc3ccc(C)cc3c(=O)c2O)cc(OC)c1OC	.	16.6%	-11.3%	-19.6%	.	-3.9%
CC(C)(C)c1ccc2c(c1)OC(C(=O)N/N=C\c1ccc(-c3cccc(C(=O)O)c3)o1)CO2 (stereo not drawn)	50.1µM*	-7.0%	0.0%	?	18.9µM*	6.5%
COc1ccccc1/C=C/C(=O)c1ccccc1	-3.9%	28.8%[2.29 µM]	-0.2%	79.4µM*	-12.3%	10.8%[2.29 µM]
NS(=O)(=O)c1ccc(O)c(NC(=O)c2ccc([N+](=O)[O-])o2)c1	11.2µM*	-31.5%	3.4%	?	4.23µM*	-5.5%
CN(CC(=O)Nc1ccc(Cl)c(C(F)(F)F)c1)C(=O)c1ccc2c(c1)NC(=O)CS2	.	5.6%	-1.0%	16.1%	-11.4%	-6.1%
S=c1nc(-c2ccccc2)n(-c2ccccc2)[nH]1	2.3%	-11.7%[57.1 µM]	7.4%	-2.3%	-11.5%	15.0%[57.1 µM]
CCOC(=O)C1=C(COC(=O)/C=C/c2ccccc2)NC(=O)NC1C (stereo not drawn)	.	17.2%	-1.8%	-11.8%	-9.2%	-1.2%
Cc1ccccc1OCC(=O)N/N=C/c1ccncc1	4.5%	3.1%	-4.3%	-4.2%	-5.8%	2.5%
SMILES	Sfp PPTase inh	rTrxR1 inhibitor	IDH1 R132H inh	VDR inh	PLK1 PBD inh	TrxR1 substrate
CCOC(=O)Nc1ccc2c(c1)N(C(=O)CCN(CC)CC)c1ccccc1S2=O (stereo not drawn)	6.2%	28.2µM*	-1.5%	?	-25.4%	5.2%[57.1 µM]
Nc1nc2c([nH]c(=O)n2C2OC(CO)C(O)C2O)c(=O)[nH]1 (stereo not drawn)	?	.	.	6.0%	.	.
CCOC(=O)Nc1ccc2c(c1)OCO2	14.5%	-0.9%	-1.5%	13.0%	-4.4%	2.2%
Nc1nonc1NN=C1CCCCC1	79.4µM*	1.6%	-5.0%	19.9%	-5.9%	1.8%
CCc1ccc2c(CN(C)Cc3ccccc3OC)cc(=O)oc2c1	44.7µM*	-10.0%	0.0%	9.7%	-0.2%	-1.7%[57.1 µM]
Clc1ccccc1OCc1nc(-c2ccncc2)no1	6.5%	-10.4%	1.8%	-6.0%	6.7µM*	-2.4%
CC1(OC(=O)C2CCCC2)C(=O)C=C2C=C(c3ccsc3)N(Cc3ccco3)C=C2C1=O (stereo not drawn)	-19.6%	31.6µM*	17.1%	?	-27.8%	-2.5%
COc1cc(CN2CCc3c([nH]c4ccccc34)C2)cc(OC)c1	1.6%	6.3%[57.1 µM]	3.5%	50.1µM*	8.44µM*	-3.7%[57.1 µM]
C(=Nc1cnc2ccccc2c1)c1ccncc1	.	0.3%	.	.	.	129.9%
CCN(CC)c1ccc(NC2CC(=O)N(CCc3ccc(OC)cc3)C2=O)cc1 (stereo not drawn)	31.6µM*	?	9.9%	?	0.6%	0.9%
CC1(C)CCc2cc(O)ccc2O1	.	16.9%	.	.	.	2.3%
CN1CCN(CC(O)COC(c2ccccc2)c2ccccc2)CC1 (stereo not drawn)	12.8%	7.1%[57.1 µM]	13.0%	12.1%	-9.9%	4.4%[57.1 µM]
Cc1ccc(CNC(=O)Cn2ccc3ccccc3c2=O)o1	?	39.8µM*	2.7%	-6.8%	-0.3%	0.1%
COc1cccc(OCCOc2ccc(/C=C3\C(=N)N4N=C(S(C)(=O)=O)SC4=NC3=O)cc2OC)c1	-7.1%	-21.5%	11.8%	16.9%	?	-17.9%
O=c1[nH]nc(N2CCOCC2)c(=O)[nH]1	0.8%	11.2%	-5.8%	?	4.74µM*	-2.9%
CC(C)CCNC(=O)COc1ccc(N(C)S(=O)(=O)c2ccc(F)cc2)cc1	1.8%	27.2%[11.4 µM]	-3.3%	7.6%	-2.4%	5.4%[11.4 µM]
CC(C)(C)NC(=O)Nc1ccc(Cn2cc(C(F)(F)F)ccc2=O)cc1	17.2%	16.4%[57.1 µM]	1.5%	-29.0%	23.8µM*	3.9%[57.1 µM]
NNC(=O)c1n[nH]c2c1CC(C1CCCCC1)CC2 (stereo not drawn)	.	17.4%	-13.8%	-26.0%	-12.6%	-4.6%
CCOC(=O)C1=C(C)C(c2ccc(OC)cc2)NC(=O)N1 (stereo not drawn)	11.6%	6.7%	-4.2%	-3.7%	1.9%	-6.3%
COCCc1ncc(CN2CCC(C(=O)Nc3cccc(-c4cscn4)c3)CC2)cn1	16.5%	12.1%[57.1 µM]	-11.5%	-27.5%	18.9µM*	7.0%[57.1 µM]
Cn1nc(-c2cccnc2)nc2c(=O)n(C)c(=O)nc1-2	.	-21.0%	.	-8.1%	.	?
O=C(O)c1ccc(OS(=O)(=O)c2ccc(Cl)s2)c(Cl)c1	.	23.1%	6.0%	-17.1%	-5.9%	6.6%
Oc1ccc(Cl)cc1C1=NNC(c2cccs2)C1 (stereo not drawn)	-19.5%	?	-13.2%	?	15µM*	3.8%
